HT1080 IDH1KD tx – toxicity to HT-1080 IDH1 knockdown cells (counter line); HT-1080 IDH1 knockdown viability, ATP luminescence, 48 h; Potency, µM (highest dose often 46.1 µM), inactives show at the top dose activity, negative = toxicity, actives largely listed as cytotoxic; hit rate 2% among 360,000; AID 686971;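 further: potency means the concentration at half of the fitted maximal effect; 0% = DMSO wells and -100% = cell-free medium wells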
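% activity derives from luminescence (CellTiter-Glo), normalised to DMSO and no-cell wells. HT-1080-IDH1KD cells, 750/well, had 48 h compound exposure at 37 °C.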
IL-1B inflam inh – blocks inflammasome-driven IL-1 beta release; THP-1 LPS/ATP IL-1B secretion, AlphaLISA, 16 h; stronger effect = lower value; activity change, % at 57.5 µM; hit rate 4.7% among 360,000; in the data active means activity change below about -50%; inconclusive means mostly about -30% to -49%
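THP-1 cells pretreated 1 hr with compounds (up to 57.5 uM final), then stimulated with LPS (250 ng/mL final) plus ATP (1.25 mM final); secreted IL-1B measured by AlphaLISA after 16 hr, decreased signal indicating inhibition.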
HT1080-NT tox – kills 2HG-producing HT-1080-NT fibrosarcoma cells. AID 686970. Potency, µM (titrated, usually from 46.1 µM), for inactives: top-dose activity, negative = less viability, actives largely listed as cytotoxic. hit rate 1.6% among 360,000. HT-1080-NT fibrosarcoma viability, CellTiter-Glo ATP luminescence, 48 h;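 further: NT is the 2HG producing partner of a matched IDH1 knockdown line; potency means the concentration at half of the fitted maximal effect; 0% = DMSO-treated cells and -100% = media-only wells without cells; nearly all actives have a fitted effect of over 55% in size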
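Viability by CellTiter-Glo luminescence after 48 h compound exposure at 37C of HT-1080-NT cells (750/well, RPMI, 5% FBS). % activity scaled between DMSO wells and medium-only wells, then curve-fitted and categorized by curve class.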
TDP1 cell CPT – growth inhibition of DT40 Tdp1-/-;hTDP1 cells with camptothecin (screen for TDP1 inhibitors); hit rate 12% among 420,000; chicken DT40 Tdp1-/-;hTDP1 cells + 20 nM CPT, ATP luminescence, 48 h; Potency, µM (top dose mostly 46.2 µM), for inactives: at the top dose activity change, negative = growth inhibition, most hits filed as inhibitors; further: potency means the concentration at half of the fitted maximal effect; nearly all actives have a fitted effect of over 55% in size
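Chicken DT40 Tdp1-/- cells complemented with human TDP1, 400 cells/well, exposed to compounds plus 20 nM camptothecin for at least 48 h at 37 C; viability read as ATP content by CellTiter-Glo luminescence.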
TDP1 cell noCPT – qHTS for Inhibitors of human tyrosyl-DNA phosphodiesterase 1 (TDP1): qHTS in cells in absence of CPT. DT40 Tdp1-/- hTDP1 cells, no CPT, ATP luminescence, 48 h. Potency, µM (highest dose often 46.2 µM), for inactives: at the top dose activity change, negative = growth inhibition, most hits filed as inhibitors. AID 686978, 2013. hit rate 15% among 420,000; further: potency means the concentration at half of the fitted maximal effect; nearly all actives have a fitted effect of over 55% in size
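Chicken DT40 Tdp1-/- cells stably complemented with human TDP1 were seeded at 400 cells/well with DMSO in place of 20 nM camptothecin. After compound pinning, cells grew at least 48 hr at 37 °C; viability read by CellTiter-Glo luminescence.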
* hit, by the source's call; ? = inconclusive; / = not tested or not shown; [ ] = dose if it differs, or a comment. Most compounds without a hit are left out; they make up all but 19% or so of the library. Unless noted, the call rests on the fitted dose curve; in most records, active means well fitted curve in the direction sought with a large enough effect; inconclusive means small, poorly fitted or top-dose-only effect, or another doubt; inactive means no such curve, though single readings can be large; an effect the other way counts as inactive or inconclusive. Unless noted, on the % scale 0 is the no-effect control and ±100 the full control effect.

SMILES | HT1080 IDH1KD tx | IL-1B inflam inh | HT1080-NT tox | TDP1 cell CPT | TDP1 cell noCPT
CCc1nc(SCC(=O)Nc2cc(OC)ccc2OC)c2c(C)c(C)sc2n1 | ? | -5 | ? | 18µM* | 26µM*
CC1=C(C(=O)OC(C)C)C(C)C(C(=O)OC(C)C)=C(C)N1 | 3% | ? | 6% | 11µM* | ?
COc1ccc(C(=O)/C=C2/C(=O)Nc3ccccc32)cc1OC | -10% | -82* | -9% | 16µM* | 4.1µM*
C/C(=N\Nc1ncc(Br)cn1)c1cccc([N+](=O)[O-])c1 | 17% | -73* | 23% | -16% | 13%
CCc1nc2c(OCCC3CCCCC3)cccn2c1N(C)C(=O)c1ccc(C)cc1 | ? | -99* | ? | 15µM* | 15µM*
CCOc1ccc(CC(=O)N/N=C(\C)c2cccnc2)cc1OCC | -4% | 9 | -3% | -22% | 1%
COc1ccc(NC(=S)N2CCN(CCN3C(=O)c4cccc5cccc(c45)C3=O)CC2)cc1 | 10% | 28 | -5% | -13% | ?
CC(C)CNC(=O)C1(C)CCCN1C(=O)c1ccc2ccccc2n1 (configuration not stated) | ? | 3 | 8% | 4% | -5%
CC(=O)N1CCSc2ccc(S(=O)(=O)NCCc3ccc(C)cc3)cc21 | -6% | ? | -28% | 23µM* | 21µM*
Nc1nonc1-c1nc2ccccc2n1CC(=O)N1CCN(c2ccc(F)cc2)CC1 | -3% | 0 | -3% | ? | 13µM*
CC(=O)Nc1ccc(S(=O)(=O)NNC(=O)c2cccc([N+](=O)[O-])c2)cc1 | -1% | 12 | 20% | -2% | -8%
CCOc1cc(/C=C2\SC(=S)N(N3CCOCC3)C2=O)ccc1O | 7% | 4 | 3% | -3% | -21%
COc1cccc(NS(=O)(=O)c2ccc(OC)c(OC)c2)c1 | -4% | 19 | -1% | ? | ?
Cc1ccc(C(C)C)c(OCCn2cc(C(=O)c3ccco3)c3ccccc32)c1 | / | / | / | 18µM* | 15µM*
COc1ccc(Cl)cc1C(=O)Nc1ccccc1N1CCCCC1 | 0% | 33 | -9% | 18µM* | 29µM*
Cc1ccc(CSc2nnc(-n3c(=O)c(C#N)cc4c(=O)n5cc(C)ccc5nc43)s2)cc1 | / | / | / | 9% | -10%
Cn1c(SCC(=O)NCc2ccc3c(c2)OCO3)nc2scc(-c3cccs3)c2c1=O | 1% | 22 | -11% | ? | ?
COCc1cc(C)nc(SCC[N+](C)(C)CC(=O)Nc2cccc(C(F)(F)F)c2)c1C#N | -11% | -51* | -22% | 21µM* | ?
Cc1c(Cl)cccc1NC(=O)C(=O)NCC(c1cccnc1)N1CCN(c2ccccc2)CC1 (configuration not stated) | / | / | / | 16µM* | 21µM*
N#CCCn1c(=O)c(-c2cc(F)cc(F)c2)nc2cnc(N3CCOCC3)nc21 | / | / | / | 6% | 4%
COc1ccc(-c2nnc(SCC(=O)N(Cc3ccccc3)C(C)(C)C)o2)cc1OC | -21% | ? | -19% | 23µM* | 13µM*
CC(NC(=O)COC(=O)c1ccc(OCC2CCCO2)cc1)c1ccccc1Cl (configuration not stated) | 4% | 14 | 2% | ? | -14%
CCCC(=O)Nc1nc(-c2ccc3c(c2)CCN3S(C)(=O)=O)cs1 | 1% | ? | 1% | ? | 23µM*
COn1c(=O)c(-c2cccs2)[n+]([O-])c2ccccc21 | 10% | 0 | 4% | 16µM* | 12µM*
COc1cccc(NC(=O)CN(C)C(=O)c2ccc3c(c2)CC(c2ccccc2)OC3=O)c1 (configuration not stated) | 3% | -10 | -23% | ? | ?
SMILES | HT1080 IDH1KD tx | IL-1B inflam inh | HT1080-NT tox | TDP1 cell CPT | TDP1 cell noCPT
Cc1cccn2cc(CCNC(=O)Cc3cccs3)nc12 | 13% | -74* | 13% | 6% | 1%
CN(Cc1ccccc1Cl)C(=O)C1CC(=O)N(c2ccc3c(c2)OCCO3)C1 (configuration not stated) | 0% | 0 | -1% | ? | -22%
CO/N=C(\C(=O)N[C@@H]1C(=O)N2C(C(=O)O)=C(CSc3nc(C)c(CC(=O)O)s3)CS[C@H]12)c1csc(N)n1 | / | / | / | 5% | -14%
CCOc1ccccc1C(=O)OCC(=O)NCC1CCCCC1 | 0% | 2 | 0% | 5% | -5%
CCC1CCCCN1S(=O)(=O)c1ccc(S(=O)(=O)N(Cc2ccccn2)CC2CCCO2)cc1 (configuration not stated) | -2% | -1 | 6% | 23µM* | 23µM*
CC1CCN(S(=O)(=O)c2ccc3c(c2)N(CC(=O)O)C(=O)CO3)CC1 | / | / | / | 15µM* | 16µM*
CCOC(=O)C1=C(O)/C(=C/c2cc(OC)c(OC)c(OC)c2)SC1=Nc1ccc(OC)cc1 | -17% | -10 | -9% | ? | 21µM*
CCn1c(SCc2cccc(C)c2)nnc1-c1ccccc1 | -14% | -12 | 5% | ? | ?
O=C(N(c1ccccc1)c1ccccc1)N(c1ccccc1)c1ccccc1 | -29% | -23 | -2% | ? | 21µM*
Cc1nc2ccc(S(=O)(=O)Nc3ccccc3C)cc2s1 | ? | 12 | ? | ? | 18µM*
CCOC(=O)c1c(C)[nH]c(C(=O)OC(C)C(=O)NC2CCCCC2C)c1C (configuration not stated) | -19% | -4 | ? | ? | ?
COc1ccc(/C=C2\CCCCC2=O)cc1 | -1% | -4 | 19% | 9% | -23%
CCOC(=O)C1CCN(C(=O)c2oc3ccc4c(c3c2C)C(O)CC2(CCCCC2)O4)CC1 (configuration not stated) | -21% | 6 | -16% | ? | ?
O=C(Nc1ccc(Cl)c(C(F)(F)F)c1)NC1CC2CCCC(C1)N2C1CC1 (configuration not stated) | ? | ? | ? | 11µM* | 11µM*
Cc1cc(=O)oc2cc(NC(=O)COc3cccc(C(F)(F)F)c3)ccc12 | -7% | -22 | -2% | ? | ?
Cc1ccc(NC(=O)COC(=O)c2sccc2C)cc1S(=O)(=O)N1CCOCC1 | 11% | -28 | 16% | ? | ?
Cc1ccc(Nc2sc(C(=O)c3ccccc3)c(N)c2C(=O)Nc2ccc(Cl)cc2)cc1 | / | / | / | ? | 18µM*
Cc1c(Cl)cccc1NS(=O)(=O)c1ccccc1 | ? | -10 | -6% | -28% | -5%
O=[N+]([O-])c1ccc(N2CCN(S(=O)(=O)c3ccc4ccccc4c3)CC2)cc1NCC1CCCO1 (configuration not stated) | 19% | -17 | 7% | 26% | -17%
CC1Cc2ccccc2N1C(=O)CN1CCC(C(N)=O)CC1 (configuration not stated) | 18% | 4 | 20% | -3% | -14%
Cc1nc(C(F)(F)F)ccc1C(=O)N1CCCC1(C)C(=O)NCC(C)C (configuration not stated) | 15% | 0 | 2% | ? | -11%
